Results filed as inconclusive are left out. Calls of active or inactive are those of the source. Unless noted, calls follow the shape of the full dose curve.
Experiments:
[1] = molecular target: Bile acid receptor (Homo sapiens) (UniProt Q96RI1); experiment: qHTS assay for small molecule agonists of farnesoid X receptor signaling (AID 588527); settings: HEK293T FXR-UAS-bla, beta-lactamase ratio, 16 h; activation: stronger effect = higher value;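 also: series mostly up to about 77 µM; 0% = vehicle basal and 100% = reference agonist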
Procedure, shortened: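 Quantitative HTS used FXR-UAS-bla HEK293T cells with 16 h compound incubation at 37 C. EC50 values came from concentration-response curves normalized to chenodeoxycholic acid.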

[2] = molecular target: Peroxisome proliferator-activated receptor delta (Homo sapiens) (UniProt Q03181); experiment: qHTS assay for small molecule agonists of peroxisome proliferator-activated receptor delta signaling (AID 588534);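 also: 0% = DMSO basal wells and 100% = positive control agonist at 10 µM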
Procedure, shortened: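 Titration series tested in agonist mode on beta-lactamase reporter cells; 18 hrs at 37 C after a 5 hr pre-incubation. Readout: CCF4 fluorescence, 2 hrs RT. Hill equation gives EC50 and maximal response.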

[3] = qHTS assay for small molecule antagonists of peroxisome proliferator-activated receptor delta signaling (AID 588535; active = well fitted inhibition curve with a large enough effect in the signal ratio, with a control signal flat, not every such curve was filed as active; the % refers to the signal ratio;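 as to max response: cells co-treated with a PPAR-delta agonist as stimulator during compound exposure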); settings: HEK293T PPARd-UAS-bla, beta-lactamase FRET ratio, 18 h; 460 nm channel
Procedure, shortened: (§1)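 Antagonist-mode qHTS using GeneBLAzer PPAR-delta-UAS-bla HEK293T cells; compound exposure 18 hrs at 37 C over a titration. Ratiometric CCF4 fluorescence at 460/530 nm; concentration-response points fitted to the Hill equation.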

[4] = molecular target: Peroxisome proliferator-activated receptor delta (Homo sapiens) (UniProt Q03181); experiment: as above
Procedure, shortened: as §1

[5] = molecular target: Peroxisome proliferator-activated receptor gamma (Homo sapiens) (UniProt P37231); experiment: qHTS assay for small molecule agonists of peroxisome proliferator-activated receptor gamma signaling (AID 588536; active = well fitted curve in the direction sought with a large enough effect in the signal ratio, with a control signal flat, not every such curve was filed as active; the % refers to the signal ratio;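 also: 0% = DMSO basal wells and 100% = rosiglitazone at 2 µM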)
Procedure, shortened: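 Using GeneBLAzer HEK293 cells, response was quantified by CCF4 fluorescence and normalized between basal DMSO (0%) and rosiglitazone 2 uM (100%); curves yielded half-maximal stimulation concentration and efficacy.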

[6] = molecular target: Vitamin D3 receptor (Homo sapiens) (UniProt P11473); experiment: qHTS assay for small molecule antagonists of vitamin D receptor signaling (AID 588541);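 also: receptor activated by calcitriol during compound treatment; series mostly up to about 77 µM; % is scaled to controls: 0 for no effect and ±100 for the full control effect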
Procedure, shortened: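 Antagonist-mode beta-lactamase reporter assay: HEK293T VDR-UAS-bla cells were exposed to titrated compound alongside 1-alpha,25-dihydroxyvitamin D3 at 3 nM final for 16 h. Values were normalized to the 50 nM agonist control and DMSO basal, with IC50 and efficacy from Hill equation fits.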

[7] = qHTS assay for small molecule agonists of retinoid X receptor alpha signaling (AID 588544); settings: HEK293T RXRa-UAS-bla, beta-lactamase reporter, 18 h; 530 nm emission;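 as to activation: 0% = DMSO basal wells and 100% = reference agonist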
[8] = molecular target: Retinoic acid receptor RXR-alpha (Homo sapiens) (UniProt P19793); experiment: as above
[9] = qHTS assay for small molecule antagonists of retinoid X receptor alpha signaling (AID 588546; active = well fitted inhibition curve with a large enough effect in the signal ratio, with a control signal flat, not every such curve was filed as active; the % refers to the signal ratio; also: potency is read from the fitted curve at half-maximal effect;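 as to max response: cells stimulated with 9-cis-retinoic acid as agonist; % is scaled to controls: 0 for no effect and ±100 for the full control effect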); settings: HEK293T RXRa-UAS-bla, beta-lactamase ratio, antagonist mode; measured here: W530 green channel, cytotoxicity proxy
Procedure, shortened: (§2)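 Beta-lactamase reporter inhibition, read as CCF4 fluorescence ratio (ex 405, em 460/530 nm) after 2 h at RT. HEK293T UAS-bla cells, 2500/well, were stimulated with 9-cis-RA at 500 or 100 nM final alongside test compound for 18 h at 37 C.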

[10] = molecular target: Retinoic acid receptor RXR-alpha (Homo sapiens) (UniProt P19793); experiment: as above; settings: HEK293T RXRa-UAS-bla, beta-lactamase ratio, antagonist mode
Procedure, shortened: as §2

[11] = molecular target: Thyroid hormone receptor beta (Homo sapiens) (UniProt P10828); experiment: qHTS assay for small molecule antagonists of thyroid hormone receptor beta signaling (AID 588547; active = well fitted inhibition curve with a large enough effect in the signal ratio, with a control signal flat, not every such curve was filed as active; the % refers to the signal ratio;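 also: cells stimulated with 0.4 nM T3 agonist during compound exposure; series mostly up to about 77 µM; % is scaled to controls: 0 for no effect and ±100 for the full control effect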); settings: TR-UAS-bla HEK293, beta-lactamase ratio, antagonist mode, 18 h
Procedure, shortened: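 Inhibition of T3-driven (0.4nM final) beta-lactamase reporter activity was measured over 0.59 nM to 92 uM compound after 18 h at 37 C. The cells were GripTite HEK293 TR-UAS-bla in charcoal/dextran-stripped serum, with CCF4 ratio read-out and IC50 from Hill fits.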

[12] = qHTS assay for small molecule agonists of the antioxidant response element (ARE) signaling pathway (AID 651741; active = well fitted activation curve with a large enough effect in the signal ratio; the % refers to the signal ratio; also: potency is read from the fitted curve at half-maximal effect)
Procedure, shortened: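 Agonist activity is measured as ARE-driven beta-lactamase expression in a stable HepG2 reporter line, using 16 h compound treatment at 37 C and a FRET substrate fluorescence readout after 2 h.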

[13] = qHTS assay for small molecule activators of the p53 signaling pathway (AID 651743; active = well fitted activation curve with a large enough effect in the signal ratio, not every such curve was filed as active; the % refers to the signal ratio; also: series mostly up to about 92 µM; % of control where 0% means no effect); settings: HCT-116 p53RE-bla, beta-lactamase FRET ratio, 16 h; activation: stronger effect = higher value
Procedure, shortened: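 A beta-lactamase reporter under p53 response element control, stably carried by HCT-116 cells, reported pathway activation. Test compounds were applied for 16 hours at 37 C, and fluorescence was measured 2 hours after adding the B/G FRET substrate.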

[14] = qHTS assay for environmental chemicals that activate the Aryl hydrocarbon Receptor (AhR) signaling pathway (AID 651777; active = well fitted curve in the direction sought with a large enough effect; an effect the other way counts as inactive or inconclusive; also: % of control where 0% means no effect; nearly all actives have a fitted effect of over 15% in size); settings: 1A2-DRE human hepatoma cells, luciferase, 24 h; activation: stronger effect = higher value
Procedure, shortened: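 AhR activation is scored as a rise in luciferase from a stable DRE–CYP1A2 promoter construct in human hepatoma cells. Treatment lasts 24 hr at 37 C; detection uses One-Glo after 30 min at room temperature.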

[15] = molecular target: Peroxisome proliferator-activated receptor alpha (Homo sapiens) (UniProt Q07869); experiment: qHTS assay for small molecule agonists of the peroxisome proliferator-activated receptor alpha (PPARalpha) signaling pathway (AID 651778; active = well fitted curve in the direction sought with a large enough effect; an effect the other way counts as inactive or inconclusive; also: % of control where 0% means no effect); settings: PathHunter PPARalpha complementation, chemiluminescence, 6 h; max response: stronger effect = higher value
Procedure, shortened: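 Chemiluminescence from complemented enzyme reported PPARalpha activation in cells after 6 hr of compound treatment at 37 C. The detection reagent was incubated for 60 min at room temperature, and compounds were scored as agonists.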

[16] = qHTS assay for small molecule agonists of the antioxidant response element (ARE) signaling pathway measured by Nrf2-dependant transcriptional activity (AID 720636; active = well fitted curve in the direction sought with a large enough effect in the repeat runs; an effect the other way counts as inactive or inconclusive;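 also: HepG2 cells with an ARE-driven luciferase reporter; % of control where 0% means no effect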)
Procedure, shortened: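 First, ARE-luc HepG2 cells attached for 6 hr at 37 C in 1% dialyzed FBS medium. Next, compound or DMSO was added and incubated 16 hr. Finally, ONE-Glo reagent was added and luminescence measured after 30 min.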

[17] = qHTS assay for small molecule agonists of the antioxidant response element (ARE) signaling pathway measured by Nrf2-dependant transcriptional activity - cell viability counter screen (AID 720653; active = well fitted curve in the direction sought with a large enough effect in the repeat runs; an effect the other way counts as inactive or inconclusive; also: % is scaled to controls: 0 for no effect and ±100 for the full control effect); settings: ARE-bla HepG2 viability, CellTiter-Glo ATP luminescence, 16 h; max response: stronger effect = lower value
Procedure, shortened: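 Cytotoxicity counter screen: intracellular ATP quantified by CellTiter-Glo luminescence in the same ARE-bla HepG2 plates, after 16 h compound exposure and a 2 h beta-lactamase substrate step.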

[18] = qHTS assay for cell viability of HEK293 cells (AID 743288; active = well fitted curve in the direction sought with a large enough effect; an effect the other way counts as inactive or inconclusive; also: % is scaled to controls: 0 for no effect and ±100 for the full control effect; nearly all actives have a fitted effect of over 50% in size); settings: ATP luminescence (CellTiter-Glo), 18 h; max response: stronger effect = lower value
Procedure, shortened: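 ATP luminescence (CellTiter-Glo) reports metabolically competent cell number after parental HEK293 cells, 2,000/well, were treated with DMSO-dissolved compounds for 18 h at 37 C; reagent incubation 30 min, room temperature.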

[19] = qHTS assay for cell viability of the p53RE-bla HCT-116 cell line (AID 743292; active = well fitted curve in the direction sought with a large enough effect; an effect the other way counts as inactive or inconclusive; also: % is scaled to controls: 0 for no effect and ±100 for the full control effect; nearly all actives have a fitted effect of over 55% in size)
Procedure, shortened: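 Quantitative high-throughput format: compounds in DMSO were pinned onto p53RE-bla HCT-116 cells (4,000/well) and incubated 16 h at 37 C. Total intracellular ATP, read by CellTiter-Glo luminescence, reflects viable cell number.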

[20] = molecular target: Vitamin D3 receptor (Homo sapiens) (UniProt P11473); experiment: qHTS assay for small molecule agonists of vitamin D receptor signaling (AID 588543);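 also: 0% = DMSO basal and 100% = reference agonist control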
Procedure, shortened: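 β-lactamase reporter, VDR-UAS-bla HEK293T, agonist mode. Cells plated 5 h at 37 °C, compound titration 16 h at 37 °C, CCF4 dye 2 h RT, ratio 460/530 nm. Hill fit → EC50, efficacy vs 50 nM 1α,25-(OH)2D3.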

[21] = molecular target: Thyroid hormone receptor beta (Homo sapiens) (UniProt P10828); experiment: qHTS assay for small molecule agonists of thyroid hormone receptor beta signaling (AID 588545);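 also: 0% = DMSO only and 100% = 10 nM T3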
Procedure, shortened: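 Efficacy and EC50 values derive from Hill fits of qHTS titration data, normalized to 10 nM T3 and DMSO-only wells. HEK 293 reporter cells were stimulated for 18 hrs at 37 C, with beta-lactamase activity measured by CCF4 fluorescence.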

[22] = qHTS assay for small molecule activators of the nuclear factor-kappa B (NF-kB) signaling pathway (AID 651749; active = well fitted activation curve with a large enough effect in the signal ratio; the % refers to the signal ratio; also: series mostly up to about 77 µM; % of control where 0% means no effect); settings: NF-kB-bla ME-180 cells, beta-lactamase FRET ratio, 16 h; activation: stronger effect = higher value
Procedure, shortened: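 FRET-based beta-lactamase detection in ME-180 cells reports NF-kB response-element-driven transcription following overnight (16 hr) compound treatment.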

Sequence of Bile acid receptor (Homo sapiens) (Q96RI1 whole entry, looked up): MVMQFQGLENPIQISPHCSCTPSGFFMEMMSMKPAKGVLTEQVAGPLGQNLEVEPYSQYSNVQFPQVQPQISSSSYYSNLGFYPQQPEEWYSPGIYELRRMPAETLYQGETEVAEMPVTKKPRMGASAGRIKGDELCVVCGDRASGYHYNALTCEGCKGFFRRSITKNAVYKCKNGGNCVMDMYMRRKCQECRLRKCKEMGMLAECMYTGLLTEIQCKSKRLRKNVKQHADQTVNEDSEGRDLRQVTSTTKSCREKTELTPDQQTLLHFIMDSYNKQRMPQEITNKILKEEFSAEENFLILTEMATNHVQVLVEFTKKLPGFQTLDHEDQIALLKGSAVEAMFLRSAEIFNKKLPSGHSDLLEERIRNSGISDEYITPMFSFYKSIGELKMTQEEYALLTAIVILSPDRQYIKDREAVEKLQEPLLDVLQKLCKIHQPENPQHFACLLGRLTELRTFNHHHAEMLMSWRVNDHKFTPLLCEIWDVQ
Sequence of Thyroid hormone receptor beta (Homo sapiens) (P10828 whole entry, looked up): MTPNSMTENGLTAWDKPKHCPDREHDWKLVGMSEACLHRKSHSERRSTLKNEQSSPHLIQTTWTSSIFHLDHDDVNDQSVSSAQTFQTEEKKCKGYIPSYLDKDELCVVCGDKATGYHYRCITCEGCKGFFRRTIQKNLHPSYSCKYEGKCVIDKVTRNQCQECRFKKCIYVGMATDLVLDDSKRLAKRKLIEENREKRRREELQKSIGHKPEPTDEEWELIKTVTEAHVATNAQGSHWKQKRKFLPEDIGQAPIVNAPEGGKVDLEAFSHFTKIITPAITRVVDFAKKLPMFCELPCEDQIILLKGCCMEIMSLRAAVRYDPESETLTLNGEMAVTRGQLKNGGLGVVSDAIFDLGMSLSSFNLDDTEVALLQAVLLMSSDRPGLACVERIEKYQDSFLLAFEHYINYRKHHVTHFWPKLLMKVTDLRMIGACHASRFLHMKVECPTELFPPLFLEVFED
Sequence of Vitamin D3 receptor (Homo sapiens) (P11473 whole entry, looked up): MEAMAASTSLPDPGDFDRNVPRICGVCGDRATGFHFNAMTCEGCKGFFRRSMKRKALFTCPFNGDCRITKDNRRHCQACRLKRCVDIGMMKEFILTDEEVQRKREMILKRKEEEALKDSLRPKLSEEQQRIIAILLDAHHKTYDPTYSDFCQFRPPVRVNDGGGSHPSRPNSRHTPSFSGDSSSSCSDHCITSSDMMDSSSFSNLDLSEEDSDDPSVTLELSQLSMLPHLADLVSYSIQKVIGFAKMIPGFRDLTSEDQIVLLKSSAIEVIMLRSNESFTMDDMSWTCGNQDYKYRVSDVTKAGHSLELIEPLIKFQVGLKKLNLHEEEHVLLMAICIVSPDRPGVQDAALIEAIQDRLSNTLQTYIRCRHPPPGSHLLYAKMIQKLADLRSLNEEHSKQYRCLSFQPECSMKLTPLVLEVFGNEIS
Sequence of Peroxisome proliferator-activated receptor delta (Homo sapiens) (Q03181 whole entry, looked up): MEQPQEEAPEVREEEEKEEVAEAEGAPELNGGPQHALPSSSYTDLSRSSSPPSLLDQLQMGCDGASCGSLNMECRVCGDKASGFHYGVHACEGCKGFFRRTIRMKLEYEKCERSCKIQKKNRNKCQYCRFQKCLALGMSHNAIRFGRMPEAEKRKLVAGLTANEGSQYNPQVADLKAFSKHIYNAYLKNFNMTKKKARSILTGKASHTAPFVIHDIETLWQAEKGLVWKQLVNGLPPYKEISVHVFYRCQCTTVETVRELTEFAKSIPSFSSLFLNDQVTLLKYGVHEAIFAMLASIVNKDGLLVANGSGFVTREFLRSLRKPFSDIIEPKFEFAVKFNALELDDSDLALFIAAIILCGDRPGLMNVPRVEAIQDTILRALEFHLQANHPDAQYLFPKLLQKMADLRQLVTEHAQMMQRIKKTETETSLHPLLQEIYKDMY
Sequence of Retinoic acid receptor RXR-alpha (Homo sapiens) (P19793 whole entry, looked up): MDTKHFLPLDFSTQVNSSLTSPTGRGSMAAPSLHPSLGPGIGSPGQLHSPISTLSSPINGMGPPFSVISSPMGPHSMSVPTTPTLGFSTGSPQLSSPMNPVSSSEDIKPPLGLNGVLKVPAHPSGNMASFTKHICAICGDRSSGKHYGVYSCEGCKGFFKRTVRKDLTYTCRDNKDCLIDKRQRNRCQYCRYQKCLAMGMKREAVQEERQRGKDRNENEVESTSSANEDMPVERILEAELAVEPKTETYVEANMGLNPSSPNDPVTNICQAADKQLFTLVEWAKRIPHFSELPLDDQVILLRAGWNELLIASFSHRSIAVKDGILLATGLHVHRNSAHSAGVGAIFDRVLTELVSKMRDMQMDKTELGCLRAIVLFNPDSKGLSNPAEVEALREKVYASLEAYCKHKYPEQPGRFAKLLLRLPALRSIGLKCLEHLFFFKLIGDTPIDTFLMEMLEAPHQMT
Sequence of Peroxisome proliferator-activated receptor gamma (Homo sapiens) (P37231 whole entry, looked up): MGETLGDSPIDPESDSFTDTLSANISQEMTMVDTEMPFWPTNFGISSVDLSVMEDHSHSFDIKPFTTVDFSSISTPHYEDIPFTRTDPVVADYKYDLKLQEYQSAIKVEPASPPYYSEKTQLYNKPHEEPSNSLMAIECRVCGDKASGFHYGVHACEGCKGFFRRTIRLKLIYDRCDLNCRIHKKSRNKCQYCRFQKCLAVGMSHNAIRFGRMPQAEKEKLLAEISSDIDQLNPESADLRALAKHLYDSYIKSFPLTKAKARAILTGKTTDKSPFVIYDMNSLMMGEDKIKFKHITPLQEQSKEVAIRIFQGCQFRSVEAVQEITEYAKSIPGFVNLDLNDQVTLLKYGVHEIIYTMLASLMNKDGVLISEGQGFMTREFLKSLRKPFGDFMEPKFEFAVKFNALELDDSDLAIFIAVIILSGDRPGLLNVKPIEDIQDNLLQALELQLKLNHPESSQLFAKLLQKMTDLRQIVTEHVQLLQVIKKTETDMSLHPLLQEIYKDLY
Sequence of Peroxisome proliferator-activated receptor alpha (Homo sapiens) (Q07869 whole entry, looked up): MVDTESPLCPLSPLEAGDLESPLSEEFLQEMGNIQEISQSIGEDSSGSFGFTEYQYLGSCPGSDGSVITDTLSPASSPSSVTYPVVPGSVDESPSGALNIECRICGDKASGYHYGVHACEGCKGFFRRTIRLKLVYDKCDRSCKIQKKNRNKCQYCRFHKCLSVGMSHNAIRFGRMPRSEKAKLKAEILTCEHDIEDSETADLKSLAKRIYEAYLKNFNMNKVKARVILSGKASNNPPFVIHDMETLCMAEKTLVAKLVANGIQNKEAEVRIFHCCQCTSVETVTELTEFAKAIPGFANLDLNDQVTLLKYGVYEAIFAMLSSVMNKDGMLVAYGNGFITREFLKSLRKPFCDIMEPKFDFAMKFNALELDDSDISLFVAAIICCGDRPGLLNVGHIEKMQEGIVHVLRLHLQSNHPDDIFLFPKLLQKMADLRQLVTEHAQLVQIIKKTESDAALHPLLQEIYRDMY

C#CCC1=C(C)[C@H](OC(=O)[C@H]2[C@H](C=C(C)C)C2(C)C)CC1=O
inactive: activation [1] 1.85% | outcome [2] | Potency [4] | Potency [5] | Potency [6] | Potency [8] | max response [10] -4.47% | activity change % (negative = inhibition) [11] -5.41% | activation [13] 1.18% | activation [14] 9.06% | max response [15] 3.44% | Potency [16] | max response [17] -1.44% | max response [18] -10.8% | Potency [19]
active: Potency [12] 61.1 µM
25.2%: max response [3]
-0.262%: max response [9]
11.7%: max response [7]

CCCCOC(=O)[C@@H](C)Oc1ccc(Oc2ccc(C(F)(F)F)cn2)cc1
inactive: activation [1] -2.63% | outcome [2]

C=CC(=O)OCC[N+](C)(C)C
inactive: activation [1] -2.87% | outcome [2]

OC1CCC(C2CCCCC2)CC1 (stereo unspecified)
inactive: activation [1] 0.637% | outcome [2]

NC(=O)/N=N/C(N)=O
inactive: activation [1] -1.16% | outcome [2]

BrC/C=C/CBr
inactive: activation [1] 1.2% | outcome [2]

CCOP(=S)(OCC)SCn1nnc2ccccc2c1=O
30.8%: max response [9]
7.16%: max response [3]
active: Potency [10] 39.8 µM | Potency [12] 54.5 µM
inactive: activation [1] 3.29% | outcome [2] | Potency [4] | Potency [5] | Potency [6] | outcome [20] | Potency [21] | activity change % (negative = inhibition) [11] -2.51% | activation [13] 2.43% | activation [22] -3.08% | activation [14] 6.1% | max response [15] -0.264% | Potency [16] | max response [17] -19.9% | Potency [19]

CCC(C)O (stereo unspecified)
inactive: activation [1] 0.0237% | outcome [2]

OCC(CO)(CBr)CBr
inactive: activation [1] -0.248% | outcome [2]

O=c1[nH]c(=O)c2[nH]cnc2[nH]1
inactive: activation [1] -9.18% | outcome [2]

CC(=O)Nc1ccc(N=Nc2cc(C)ccc2O)cc1
inactive: activation [1] 0.585% | outcome [2]

Source: PubChem BioAssay (NCATS)
